Where “and” joins values, the source holds several entries; their conditions need not be identical. Equal values may be shown once. Where a name gives a salt, the structure may show the parent alone.
Assays:
Assay in all cases: cell viability relative to vehicle control; higher = less cytotoxic
Details in all cases: 10 µM
[1] = test system: K562
How it was run: (§1)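 After removal of identity-inconsistent compounds, the Selleck bioactive, kinase and epigenetic probe libraries were screened on CRISPR-edited mutant clones and isogenic wild-type clones of four leukaemia lines. Plates were 384-well, each well holding 2000 cells in 50 µL medium and receiving a single 10 µM acoustically dispensed dose. CellTiter-Glo luminescence was read 48 h later, after the supernatant was taken off. Genedata Screener was used to express viability as percent of the on-plate vehicle control.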

[2] = test system: MARIMO
How it was run: as §1

[3] = test system: MOLM14
How it was run: as §1

[4] = test system: OCI-AML2
How it was run: as §1

| SMILES | cell viability ([1]; SRSF2 genotype: SRSF2 P95H/wt) | cell viability ([1]; SRSF2 genotype: SRSF2 wt/wt) | cell viability ([2]; SRSF2 genotype: SRSF2 P95H/wt) | cell viability ([2]; SRSF2 genotype: SRSF2 wt/wt) | cell viability ([3]; SRSF2 genotype: SRSF2 P95H/wt) | cell viability ([3]; SRSF2 genotype: SRSF2 wt/wt) | cell viability ([4]; SRSF2 genotype: P95H/wt) | cell viability ([4]; SRSF2 genotype: wt/wt) |
| --- | --- | --- | --- | --- | --- | --- | --- | --- |
| NC(=O)c1ccc[n+]([O-])c1 [Nicotinamide N-oxide] | 110% | 111% | 107% | 109% | 98.7% | 105% | 112% | 101% |
| CCS(=O)(=O)N1CC(CC#N)(n2cc(-c3ncnc4[nH]ccc34)cn2)C1 | 110% and 106% | 108% | 111% | 115% | 106% | 109% | 84.7% | 92.9% |
| CC(=O)Nc1ccc(C(=O)Nc2ccccc2N)cc1 [CI994 (Tacedinaline)] | 59.2% and 64.7% | 66% | 37.9% | 41.3% | 31.6% | 25.8% | 24.3% | 30% |
| O=C1CCc2ccc(O)cc2N1 [7-Hydroxy-3,4-dihydrocarbostyril] | 110% and 104% | 102% | 105% | 112% | 107% | 103% | 101% | 107% |
| NCCc1c[nH]cn1 [Histamine 2HCl] | 99% and 106% | 105% | 96.7% | 96.1% | 69% | 82.3% | 110% | 88.3% |
| CC(C)c1ccc(NC(=O)Cn2cnc3c2c(=O)n(C)c(=O)n3C)cc1 | 88.2% and 87.9% | 94.4% | 91% | 96.1% | 95.1% | 96.2% | 87.5% | 91% |
| COc1ccccc1N1CCN(CC(O)COc2cccc3ccccc23)CC1 (stereo unspecified) [Naftopidil (Flivas)] | 74.1% and 86.9% | 79.5% | 66.2% | 71.5% | 64.1% | 72.3% | 83.5% | 84.6% |
| COC(=O)Nc1nc2cc(Sc3ccccc3)ccc2[nH]1 [Fenbendazole (Panacur)] | 17.8% and 31.8% | 32.8% | 27.3% | 10.4% | 9.32% | 4.51% | 9.8% | 12.7% |
| O=Cc1ccc(O)c(O)c1 [3,4-Dihydroxybenzaldehyde] | 95.8% and 92.8% | 93.7% | 77.4% | 91.9% | 91.3% | 99.4% | 88.9% | 92.4% |
| COc1ccc2cc1Oc1ccc(cc1)C[C@H]1c3c(cc4c(c3Oc3cc5c(cc3OC)CCN(C)[C@@H]5C2)OCO4)CCN1C [Cepharanthine] | 5.44% and 5.78% | 3.74% | 57.9% | 50.3% | 25.4% | 26.7% | 0.56% | 8.53% |
| COc1cccc(-c2cc(F)ccc2C2Cc3nc(N)nc(C)c3C(=O)N2)n1 (stereo unspecified) | 21.2% and 27.1% | 24% | 29.6% | 24.7% | 1.82% | 3% | 15.3% | 19.9% |
| O=C1CCC[C@@H]2[C@H]3CCC[N+]4([O-])CCC[C@@H](CN12)[C@@H]34 (stereo partly specified) [Oxymatrine (Matrine N-oxide)] | 105% and 96.8% | 99% | 101% | 98.9% | 100% | 98.2% | 97.7% | 96.5% |
| CCOCc1nc2c(N)nc3ccccc3c2n1CC(C)(C)O [Resiquimod] | 94.5% and 96% | 92.3% | 86% | 87.6% | 97.1% | 96.1% | 95.8% | 98.8% |
| Cc1ccc(S(=O)(=O)Nc2cc(-c3ccc(C#N)s3)ccc2C)cc1 | 12.9% and 36.3% | 33.5% | 7.34% | 8.88% | 1.58% | 1.53% | 2.78% | 5.12% |
| O=C1Cc2cc(CCN3CCN(c4nsc5ccccc45)CC3)c(Cl)cc2N1 [Ziprasidone hydrochloride] | 87% and 98.6% | 97% | 88.7% | 95.2% | 37.8% | 81.3% | 91.9% | 88.1% |
| COc1cc(C=CC(=O)CC(=O)C=Cc2ccc(O)cc2)ccc1O [Demethoxycurcumin] | 46.9% and 54.2% | 64.6% | 62.9% | 64.4% | 8.11% | 13.7% | 13.5% | 23.6% |
| N=C(N)NC(=N)NCCc1ccccc1 [Phenformin hydrochloride] | 84.6% and 93.3% | 91.7% | 93.2% | 98.2% | 101% | 94.9% | 86% | 89.3% |
| COc1cc(C(=O)NC2CCCNC2)cc(OC)c1OC (stereo unspecified) [Troxipide] | 98.2% and 99.3% | 101% | 102% | 106% | 103% | 100% | 99.7% | 105% |
| CN(C)CCSSCCNC(=O)C1CCN(C(=O)CSc2ccc(Cl)cc2)CC1 | 82% and 85.7% | 81.6% | 68% | 86.9% | 91.8% | 95.1% | 89.8% | 79.5% |
| CC1(C)CCCC2(C)OC(=O)C=C12 (stereo unspecified) [Dihydroactinidiolide] | 104% and 93.7% | 94.5% | 97.6% | 104% | 93.8% | 99.7% | 91.1% | 104% |
| CCC(C)(Oc1ccc(C2(c3ccc(OC(C)(CC)C(=O)O)cc3)CCCCC2)cc1)C(=O)O (stereo unspecified) [Clinofibrate] | 95.4% and 93.2% | 93.7% | 92.4% | 102% | 93.8% | 96.6% | 90.4% | 102% |

| SMILES | cell viability ([1]; SRSF2 genotype: SRSF2 P95H/wt) | cell viability ([1]; SRSF2 genotype: SRSF2 wt/wt) | cell viability ([2]; SRSF2 genotype: SRSF2 P95H/wt) | cell viability ([2]; SRSF2 genotype: SRSF2 wt/wt) | cell viability ([3]; SRSF2 genotype: SRSF2 P95H/wt) | cell viability ([3]; SRSF2 genotype: SRSF2 wt/wt) | cell viability ([4]; SRSF2 genotype: P95H/wt) | cell viability ([4]; SRSF2 genotype: wt/wt) |
| --- | --- | --- | --- | --- | --- | --- | --- | --- |
| CCc1cc(C(N)=S)ccn1 [Ethionamide] | 97.4% and 93.4% | 91.2% | 97% | 98.1% | 106% | 100% | 94.3% | 97.7% |
| CC(C)NC[C@H](O)COc1ccc(CCOCC2CC2)cc1 [Levobetaxolol HCl] | 91.7% and 81.4% | 83% | 83% | 90.6% | 89.1% | 91.8% | 79.4% | 98.4% |
| C[C@H](CC(=O)C[C@@H](C)[C@H]1C[C@H](O)[C@@]2(C)C3=C(C(=O)C[C@]12C)[C@@]1(C)CCC(=O)C(C)(C)[C@@H]1C[C@@H]3O)C(=O)O [Ganoderic acid A] | 102% and 109% | 103% | 104% | 104% | 99.5% | 102% | 102% | 111% |
| CC12CCC(C1)C(C)(C)C2O (stereo unspecified) [Fenchyl Alcohol] | 105% and 94.5% | 91.5% | 89.9% | 100% | 96.4% | 96.6% | 91.5% | 89.1% |
| FC(F)(F)Oc1ccc2nc(-c3ccc(OCCOCCOc4ccc(-c5nc6ccc(OC(F)(F)F)cc6[nH]5)nc4)cn3)[nH]c2c1 | 52.4% and 53% | 56.4% | 26.9% | 39.3% | 50.4% | 41.3% | 18.4% | 24.8% |
| N=C1NC(=O)/C(=C/c2ccc(O)cc2)S1 [Mirin] | 93.7% and 96.5% | 101% | 86.4% | 87.3% | 76.5% | 85.1% | 64.9% | 71% |
| O=C(Nc1ccccc1-c1cn2c(CN3CCNCC3)csc2n1)c1cnc2ccccc2n1 | 0.23% and 0.19% | 0.26% | 0.19% | 0.26% | 0.15% | 0.18% | 0.14% | 0.2% |
| Cc1ccc(NC(=S)NNc2c([N+](=O)[O-])cc(C(F)(F)F)cc2[N+](=O)[O-])cc1Cl | 81% and 81.3% | 90.4% | 87.3% | 86.2% | 89.3% | 84.6% | 101% | 94.4% |
| Cc1[nH]c2ccccc2c1C1=C(NCCc2ccc(F)cc2)C(=O)N(C)C1=O | 97% and 105% | 102% | 94.9% | 100% | 99.4% | 105% | 100% | 89.8% |
| CC/C(=C(\c1ccc(O)cc1)c1ccc(OCCNC)cc1)c1ccccc1 [Endoxifen HCl] | 21% and 29.8% | 24.5% | 66% | 59.9% | 23.2% | 29.7% | 17% | 38.1% |
| Cc1cnc(C(=O)O)c[n+]1[O-] [Acipimox] | 99.3% and 96.5% | 97.6% | 96.7% | 100% | 98.8% | 101% | 105% | 104% |
| CNC[C@H](O)c1cccc(O)c1 [Phenylephrine hydrochloride] | 103% and 114% | 109% | 104% | 104% | 101% | 109% | 106% | 103% |
| COc1cc2nc(N3CCN(C(=O)C4CCCO4)CC3)nc(N)c2cc1OC (stereo unspecified) [Terazosin HCl] | 97.7% and 96.9% | 96.6% | 99.5% | 102% | 101% | 99.2% | 103% | 104% |
| CC(C)=CCC/C(C)=C/C=O [Citral] | 96% and 106% | 94.4% | 88.4% | 98.9% | 88.2% | 94.8% | 95.3% | 92% |
| Cc1cc(=O)[nH]c(=S)[nH]1 [Methylthiouracil] | 99.3% and 106% | 90.5% | 96.7% | 107% | 99.9% | 103% | 95.5% | 104% |
| COC(=O)[C@H](Cc1ccccc1)NC(=O)[C@@H](N)CC(=O)O [Aspartame] | 101% and 92.2% | 91.6% | 102% | 101% | 98.8% | 97.1% | 93.6% | 92.1% |
| C=C(C)[C@@H]1CC[C@]2(C=O)CC[C@]3(C)[C@H](CC[C@@H]4[C@@]5(C)CC[C@H](O)C(C)(C)[C@@H]5CC[C@]43C)[C@@H]12 [Betulinicaldehyde] | 101% and 97.2% | 102% | 95.1% | 94.2% | 103% | 98% | 94.5% | 92% |
| CCCCc1ccc(O)cc1O [4-Butylresorcinol] | 99.6% and 85.8% | 91.2% | 90.6% | 102% | 86.5% | 93.8% | 85.7% | 88.9% |
| Nc1ccc(S(=O)(=O)Nc2nccs2)cc1 [Sulfathiazole] | 104% and 98.6% | 95.4% | 95.8% | 107% | 103% | 102% | 96% | 105% |
| CCOC(=O)C1=C[C@]2(CC)CCCN3CCc4c(n1c1ccccc41)[C@@H]32 [Vinpocetine (Cavinton)] | 93.6% and 101% | 95.6% | 96.5% | 110% | 101% | 101% | 89.5% | 101% |
| Clc1ccc(CCC(Cn2ccnc2)Sc2c(Cl)cccc2Cl)cc1 (stereo unspecified) [Butoconazole nitrate] | 74.1% and 80.8% | 75.7% | 75.8% | 83.9% | 79.7% | 75.7% | 71.5% | 69.6% |
